Assay outcomes deposited in PubChem BioAssay by National Center for Advancing Translational Sciences (NCATS).
KinaseGlo FLuc – Kinase-Glo luciferase inhibition (counter-screen); AID 1379; Q27757; 0.28% of 200,000 active; Potency, µM (doses to about 38.3 µM), without a hit: at the highest dose activity change, negative = inhibition, most hits filed as inhibitors; Kinase-Glo luciferase, ATP luminescence, 8 min; note: % is set by controls: 0 for no effect and ±100 for the full control effect; nearly all actives have a fitted effect of over 60% in size
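Substrate mix (final 50 mM imidazole pH 7.2, 50 mM KCl, 7 mM MgCl2, 10 uM ATP, 0.01% Tween 20, 0.05% BSA) plus pin-tool compound, then Kinase-Glo detection mix; 8 min ambient, luminescence read.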
Rab9 prom act – Rab9 promoter activation. Huh7 Rab9 promoter-luciferase reporter, luminescence, 24 h. Potency, µM (top dose mostly 9.22 µM), for inactives: at the top dose activation, negative = inhibition, hits mostly activators. 2.8% of 320,000 active; note: % of control where 0% means no effect; nearly all actives have a fitted effect of over 60% in size
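Using Huh7 cells stably transfected with Rab9 promoter–luciferase, compounds were incubated 24 h at 37 °C, 5% CO2; luciferase luminescence was read 10 min after reagent addition.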
SMN2 splice enh – increases expression of the SMN2 splice variant | 2.8% of 210,000 active | AID 1458 | HEK293 SMN2-luciferase splicing reporter, luminescence, 30-36 h | Potency, µM (doses to about 46.1 µM), for inactives: at the top dose activity change, positive = activation, actives largely listed as activators; note: % of control where 0% means no effect; nearly all actives have a fitted effect of over 55% in size
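qHTS luciferase splicing reporter: luminescence rises when SMN2 exon 7 is included in transfected HEK293 cells. Compound exposure lasted 30-36 h at 37C, with 4.5 mM final sodium butyrate as control, followed by a ONE-Glo read.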
FLuc modulator – inhibits or activates purified firefly luciferase, miR-21 counter-screen | AID 588342 | 6.9% of 360,000 active | Potency, µM (top dose mostly 57.5 µM), for inactives: top-dose activity change, negative = inhibition, hits mostly inhibitors | purified FLuc, Km substrates, luminescence inhibition | P08659;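 note: plate controls were vehicle for no effect and reference inhibitor for full effect; nearly all actives have a fitted effect of over 55% in size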
Target sequence (P08659 whole entry, looked up): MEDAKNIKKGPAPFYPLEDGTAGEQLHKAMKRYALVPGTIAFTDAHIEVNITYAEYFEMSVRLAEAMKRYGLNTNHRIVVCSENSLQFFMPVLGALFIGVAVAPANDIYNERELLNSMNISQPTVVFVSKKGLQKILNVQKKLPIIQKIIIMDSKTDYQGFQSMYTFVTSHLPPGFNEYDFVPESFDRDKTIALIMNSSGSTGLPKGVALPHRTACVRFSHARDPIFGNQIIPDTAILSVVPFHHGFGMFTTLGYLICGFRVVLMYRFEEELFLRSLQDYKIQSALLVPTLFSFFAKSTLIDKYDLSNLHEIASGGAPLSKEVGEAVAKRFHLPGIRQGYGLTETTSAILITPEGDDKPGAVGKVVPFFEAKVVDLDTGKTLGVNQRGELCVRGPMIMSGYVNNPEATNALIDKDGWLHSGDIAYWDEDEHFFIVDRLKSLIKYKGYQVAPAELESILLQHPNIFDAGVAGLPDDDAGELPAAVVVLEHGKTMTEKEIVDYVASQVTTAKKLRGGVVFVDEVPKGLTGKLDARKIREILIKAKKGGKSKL
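Biochemical qHTS of compounds, final roughly 60 µM downward over six points, against 10 nM purified firefly luciferase using Km concentrations of substrates (10 uM D-luciferin, 10 uM ATP) in Tris acetate pH 7.5 buffer; luminescence output.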
NPC1 prom act – NPC1 promoter activation. Huh7 NPC1 promoter luciferase reporter, 24 h. Potency, µM (titrated, usually from 9.22 µM), for the others: at the top dose activation, actives largely listed as activators. 2.4% of 320,000 active; note: % of control where 0% means no effect; nearly all actives have a fitted effect of over 60% in size
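Huh7 cells stably carrying NPC1 promoter–luciferase, plated in Opti-MEM with 10% FBS for 2 h, were exposed to compound in DMSO for 24 h at 37 °C; luciferase reagent was added for 10 min and luminescence read.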
ELG1 genotoxic – induces genotoxicity in HEK293T cells with luciferase-tagged ELG1; HEK293T ELG1-luciferase reporter, luminescence, 16 h; Potency, µM (highest dose often 46 µM), for the others: at the top dose activity change, positive = activation, most hits filed as activators; 1.3% of 330,000 active; note: % of control where 0% means no effect; nearly all actives have a fitted effect of over 60% in size
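Screening used a luciferase reporter fused to human ELG1 in HEK293T cells. Luminescence was read on a CCD plate imager after 16 hr exposure and 30 min ONE-Glo incubation.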
Active calls of the source: *; ? = inconclusive; · = no result given; [ ] = dose if it differs, or a comment. Most compounds without a hit are left out; they make up all but 7.5% or so of the library. Calls come from the whole dose curve; as a rule, active = well fitted curve in the direction sought with a large enough effect; inconclusive = small, poorly fitted or top-dose-only effect, or another doubt; inactive = no such curve, though single readings can be large; an effect the other way counts as inactive or inconclusive. Potency is the fitted concentration of half-maximal effect.

SMILES	KinaseGlo FLuc	Rab9 prom act	SMN2 splice enh	FLuc modulator	NPC1 prom act	ELG1 genotoxic
Cc1ccc(-n2c(C)cc(/C=C3/C(=O)NC(=O)N(C)C3=O)c2C)cc1	-7%	-2%	-6%	0.6µM*	-1%	1%
CCN(CCO)c1ccc(N=Cc2c(O)n(C)c(=S)[nH]c2=O)cc1	·	?	·	1.7µM*	?	13%
Cc1ccc(OCC(=O)N/N=C\c2ccc(O)c([N+](=O)[O-])c2)c([N+](=O)[O-])c1	0%	-3%	-11%	27µM*	1%	1%
O=C1NC(=O)C(=Cc2ccc(-c3ccc(Cl)cc3)o2)C(=O)N1	·	0%	·	6.7µM*	0%	-16%
Nc1c(C(=O)Nc2ccc([As](=O)(O)O)cc2)cnc2nnnn12	-2%[7.66 µM]	·	-4%[9.22 µM]	·	·	·
Cc1cc(/C=C2\C(=O)NC(=O)N(Cc3ccco3)C2=O)c(C)n1-c1ccc(O)cc1	-14%	-10%	·	15µM*	5%	11%
CC(=O)[O-].CC(=O)[O-].O.O.O.[Pb+2]	·	·	2%	·	·	·
CC(C)c1ccc(C(c2c(O)c3ccccc3oc2=O)c2c(O)c3ccccc3oc2=O)cc1	-4%[7.66 µM]	·	1%[9.22 µM]	·	·	·
CCOc1ccc2nc(NC(=O)c3cccn(Cc4ccccc4)c3=O)sc2c1	·	·	·	6µM*	·	·
Cc1coc2c1CCC(C)C2 (stereo unspecified)	·	·	-6%	·	·	·
O=P(O)(O)c1ccccc1OCCOCCOCCOCCOc1ccccc1P(=O)(O)O	-1%	3.5µM*	24%	?	4µM*	-6%
CN1C[C@H](C(=O)N[C@@]2(C)O[C@@]3(O)[C@H]4CCCN4C(=O)[C@@H](Cc4ccccc4)N3C2=O)C=C2c3cccc4[nH]cc(c34)C[C@@H]21	-8%[7.66 µM]	·	-3%[9.22 µM]	·	·	·
Cc1ccccc1Cn1cccc(C(=O)Nc2nc3ccccc3s2)c1=O	·	·	·	0.43µM*	·	·
Nc1ccccc1C(=O)OCC(=O)c1ccc2c(c1)OCCO2	11µM*	3.2µM*	-22%	0.076µM*	2.8µM*	?
COc1ccc(NC(=O)CCCn2c(=O)oc3ccccc32)cc1Cl	0%	?	?	12µM*	?	?
Cc1cc(/C=C2\C(=O)NC(=O)N(c3cccc(F)c3)C2=O)c(C)n1-c1ccc(C(=O)O)c(Cl)c1	·	0%	·	-18%	-1%	-2%
CCC12CCN(C)CC1Oc1c(C)cccc12 (stereo unspecified)	·	·	·	-2%	·	·
Cc1cc(N2CCCCC2)ccc1C=C1C(=O)N(C)C(=S)N(C)C1=O	-9%	-5%	-54%	?	-5%	2%
O=C(Nc1ccc2c(c1)OCO2)c1cccn(Cc2ccccc2)c1=O	·	·	·	17µM*	·	·
O=c1[nH]cnc2[nH]cc(CN3CCCCC3)c12	-2%[7.66 µM]	·	-8%[9.22 µM]	·	·	·
COc1ccc(C=O)cc1OC	·	·	-1%	·	·	·
CN1C(=O)C(=Cc2ccc(Sc3ccccc3)o2)C(=O)N(C)C1=O	-2%	-5%	-2%	?	-3%	13%
OC(c1ccccc1)(c1ccccc1)C1CCCN1 (stereo unspecified)	-8%	3.2µM*	19%	12µM*	-37%	?
O=C(O)C[C@H]1NCc2cc3ccccc3nc21	-2%[7.66 µM]	·	-3%[9.22 µM]	·	·	·
